# Out of some 2,100 compounds screened, about 590 (28%) were called active. Roughly 42% stayed inconclusive and do not appear here. The list shows a part of the results. Unmarked numbers belong to inactive results. Calls follow the shape of the dose curve; as a rule, active = well fitted inhibition curve with a large enough effect; inconclusive = small, poorly fitted or top-dose-only effect; inactive = flat fitted curve, though single readings scatter.
# Target: DNA dC->dU-editing enzyme APOBEC-3F (Homo sapiens) (UniProt Q8IUX4)
# Sequence (Q8IUX4 whole entry, looked up): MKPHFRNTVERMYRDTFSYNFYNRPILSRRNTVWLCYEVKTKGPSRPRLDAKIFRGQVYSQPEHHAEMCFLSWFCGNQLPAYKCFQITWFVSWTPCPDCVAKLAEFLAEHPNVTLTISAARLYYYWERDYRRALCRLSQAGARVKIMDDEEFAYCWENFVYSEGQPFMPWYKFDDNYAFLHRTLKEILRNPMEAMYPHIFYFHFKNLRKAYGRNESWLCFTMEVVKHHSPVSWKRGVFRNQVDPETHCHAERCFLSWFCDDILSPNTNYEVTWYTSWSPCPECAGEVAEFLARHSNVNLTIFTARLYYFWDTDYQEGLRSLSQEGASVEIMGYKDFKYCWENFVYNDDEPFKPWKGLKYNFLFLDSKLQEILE
# Experiment: qHTS for inhibitors of Vif-A3F interactions: Cherry picks; also: nearly all actives have a fitted effect of over 70% in size;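 as to max response: % of control where 0% means no effect; active compounds raise eYFP fluorescence by blocking Vif-driven A3F loss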
# Conditions: HeLa A3F-eYFP + Vif (tagged APOBEC3F with the HIV-1 protein that degrades it), eYFP fluorescence, 24 h
# Excerpt: The recent discovery and characterization of host restriction factors, which provide a potent defense to invading retroviruses, has provided new targets for antiviral drug development. APOBEC3G (A3G) and APOBEC3F (A3F) are potent cytidine deaminases that block HIV-1 replication; HIV-1 expresses the Vif protein, which counteracts A3G and A3F by binding to them and inducing their proteasomal degradation. The Vif-A3G and Vif-A3F interactions provide two potential targets for development of small molecules which can interfere with the ability of Vif to degrade A3G or A3F. […] To identify inhibitors that can interfere with Vif mediated degradation of A3G and A3F, we have developed Hela cell lines that stably express A3G or A3F tagged with eYFP at the C-terminal end (A3G-eYFP or A3F-eYFP, respectively) and Vif. In the absence of an inhibitor, Vif induces degradation of A3G-eYFP and A3F-eYFP, and the cells are not fluorescent. In the presence of an inhibitor, it is expected that Vif will be unable to degrade A3G-eYFP and/or A3F-eYFP, resulting in an increase in yellow fluorescence. In this assay, Vif A3F was screened against the cherry picks ordered from the MLSMR. NIH Chemical Genomics Center [NCGC] NIH Molecular Libraries Probe Centers Network [MLPCN] MLPCN Grant: MH093245 Assay Submitter (PI): Vinay Pathak, National Cancer Institute
# A3F-Vif cells were harvested from T225 flask and resuspended in phenol free OPTI-MEM medium with 5% FBS. Then 5 uL of 140,000 cells/mL resuspended cells was dispensed into each well of low base Aurora COC 1,536-well plates (black walled, clear bottom) using a Multidrop Combi dispenser. After overnight culture at 37 deg C with 5% CO2, a total of 23 nL of compounds at 5 selected concentrations from the NPC or positive control (2 mM stock of MG132) in DMSO was transferred to each well of the assay plate using a pintool (Kalypsys, San Diego, CA), and the plates were further incubated at 37 deg C with 5% CO2 for 24 hours. After that, the plates were measured on Acumen Explorer (TTP Lab Tech). The fluorescence was detected by 488 nm/Ex and […].
# Potency is read from the fitted curve at half-maximal effect.
SMILES,Potency,max response [%]
CC(C)c1ccc(N2C(=O)NC(=O)/C(=C\C=C\c3ccco3)C2=O)cc1,17.7 µM (active),
O=C1NC(=O)N(Cc2ccc(F)cc2)C(=O)/C1=C\c1ccoc1,,-24.2
O=C1NC(=O)N(c2ccc3c(c2)OCO3)C(=O)/C1=C/c1ccc(N2CCCCC2)o1,23.1 µM (active),
CN1C(=O)C(=Cc2ccc(N3CCCCC3)o2)C(=O)N(C)C1=S,5.17 µM (active),
CN(C)c1ccc(/C=C/C=C2/C(=O)NC(=O)N(c3ccccc3)C2=O)cc1,16.4 µM (active),
CN1CCN(c2ccc(/C=C3\C(=O)NC(=S)N(c4cccc(Br)c4)C3=O)o2)CC1,18.4 µM (active),
ClCCN(CCCl)c1ccc(C=Cc2ccncn2)cc1,,-17
CCN(CC)c1ccc(C=C2C(=O)N(C)C(=S)N(C)C2=O)o1,3.96 µM (active),
Cc1cc(N2CCCC2)ccc1C=C(C#N)C#N,7.31 µM (active),
O=C1NC(=O)N(c2ccc3c(c2)OCO3)C(=O)/C1=C\c1ccc(N2CCCCC2)o1,18.4 µM (active),
Cc1nn(Cc2ccccc2)c(C)c1C(=O)OCC(=O)Nc1ccccc1SCC#N,14 µM (active),
Cc1cc(/C=C2\C(=O)NC(=O)N(c3ccc(Br)cc3)C2=O)c(C)n1C,,-6.73
COCCNC(=O)c1c(NC(=O)c2ccc(Br)o2)n(Cc2ccccc2)c2nc3ccccc3nc12,,-6.71
COc1cc(C2C(C#N)=C(N)Oc3cc(O)ccc32)cc(OC)c1OC (stereo not drawn),1.98 µM (active),
CCCCCn1c(NC(=O)c2ccco2)c(C(=O)OCC)c2nc3ccccc3nc21,15.8 µM (active),
CN1C(=O)/C(=C\c2ccc(N3CCCCC3)o2)C(=O)NC1=S,14 µM (active),
CN1C(=O)/C(=C/c2ccc(N3CCCCCC3)o2)C(=O)NC1=S,12.5 µM (active),
CCN(CC)c1ccc(/C=C2\C(=O)NC(=S)N(C)C2=O)o1,14 µM (active),
O=c1nc(/C=C/c2ccc(Cl)cc2Cl)cc(C(F)(F)F)[nH]1,,-25.1
CCN(CC)c1ccc(N=Cc2c(O)n(CCC3=CCCCC3)c(=O)[nH]c2=O)cc1,3.66 µM (active),
Cc1ccc(N2C(=O)NC(=O)/C(=C\C=C\c3ccco3)C2=O)cc1C,,-16.6
CC(C)CCCn1c(O)c(/C=C2/C=CC=N2)c(=O)[nH]c1=O,18.4 µM (active),
O=c1[nH]c(=O)n(Cc2ccccc2Cl)c(O)c1/C=C1/C=CC=N1,9.2 µM (active),
Nc1ccc2c3c(cccc13)-c1ccccc1-2,4.11 µM (active),

SMILES,Potency,max response [%]
CCC(C)N1C(=O)/C(=C\c2ccc(N3CCCCCC3)cc2)C(=O)NC1=S (stereo not drawn),,-14.3
CCN(CC)c1ccc(N=Cc2c(O)n(Cc3ccccc3)c(=O)[nH]c2=O)cc1,3.26 µM (active),
CCS(=O)(=O)N1N=C(c2cccc(NS(C)(=O)=O)c2)CC1c1ccccc1 (stereo not drawn),23.1 µM (active),
CN1C(=O)C(=Cc2ccc(N3CCOCC3)o2)C(=O)N(C)C1=O,18.4 µM (active),
O=c1c2ccccc2nc(/C=C/c2ccc([N+](=O)[O-])o2)n1-c1ccc(O)cc1,12.5 µM (active),
Cc1ccccc1-n1c(/C=C/c2ccc(N(C)C)cc2)nc2ccccc2c1=O,3.26 µM (active),
CC/C(=N\NC(=O)c1ccccc1O)c1c(O)n(Cc2ccccc2)c(=O)[nH]c1=O,,-28.7
CN1/C(=C\C=C2C(=O)NC(=O)NC2=O)C(C)(C)c2ccccc21,,-9.38
COc1ccccc1-n1c(/C=C/c2ccc(O)cc2)nc2ccccc2c1=O,,-0.327
CCCCn1c(O)c(C(=O)/C=C/c2c[nH]c3ccccc23)c(=O)[nH]c1=O,12.5 µM (active),
Cc1cccc(CN2CCCC(C(=O)c3cccc(OC(C)C)c3)C2)n1 (stereo not drawn),,3.61
CN1C(=O)C(=Cc2ccc(N3CCOCC3)o2)C(=O)N(C)C1=S,23.1 µM (active),
CCCCNC(=O)/C(C#N)=c1\s/c(=C\c2ccccc2OC(F)F)c(=O)n1CCCOC,16.4 µM (active),
O=Cc1c(C(=O)O)n(Cc2ccc(Cl)cc2)c2ccccc12,20.6 µM (active),
Cc1ccc(/C=C2/C(=O)NC(=O)N(CCc3ccc(F)cc3)C2=O)s1,,-13.3
Cc1cccc(-n2c(/C=C/c3c(C)[nH]c4ccccc34)nc3ccccc3c2=O)c1,20.6 µM (active),
CC1=CC(=Cc2sc3ccccc3[n+]2C)C=C(C)O1,5.17 µM (active),
O=C1NC(=O)N(Cc2ccc(F)cc2)C(=O)/C1=C\C=C\c1ccco1,,-29.5
Cc1ccc(CNC(=O)c2ccccc2NC(=O)c2nsc3ccccc23)cc1,20.6 µM (active),
O=C1NC(=S)SC1=Cc1ccc(N(CCCl)CCCl)cc1,14 µM (active),
O=c1[nH]c(CN2CC=C(c3ccccc3)CC2)nc2scc(-c3ccccc3)c12,18.4 µM (active),
COC(=O)C1=C(C)N(Cc2ccco2)C(=O)/C1=C\c1ccc(N(C)C)cc1,13 µM (active),
CC(=O)OC1C2(CC3N4C(=O)C5(CO)SSC4(CC31O)C(=O)N5C)OC(C)C(C)(C)C2=O (stereo not drawn),6.27 µM (active),
O=C(Cc1ccccc1)c1ccccn1,17.7 µM (active),

# From PubChem BioAssay AID651814 (National Center for Advancing Translational Sciences (NCATS), 2012)
